D2 PAM-1: human D2 receptor positive allosteric modulation. 0.23% of 360,000 active. P14416. DiscoveRx D2 beta-arrestin cells, luminescence, 90 min; 100% = 57 uM dopamine signal. potentiation, % (concentration not given with the values); in the data active = potentiation above about 50%; inconclusive = mostly about 30% to 49%
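PathHunter beta-arrestin assay in DiscoveRx D2 cells. Compounds were added with an EC20 of dopamine (50 nM final) for 90 min at 37 deg C. Luminescence was read 1 h after detection reagent, with 57 uM dopamine as the EC100 control.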
D2 ag-1: agonists of human D2 dopamine receptor (beta-arrestin); P14416; DiscoveRx PathHunter D2 beta-arrestin, luminescence, 90 min; 100% = 57 uM dopamine signal; activation, % (concentration not given with the values); 0.084% of 360,000 active; AID 624465; in the data active = activation above about 40%; inconclusive = between about 15% and that limit
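Agonist mode: compounds alone added to overnight-plated D2 PathHunter cells for 90 min at 37 C, with 57 uM final dopamine (EC100) defining full response. Beta-arrestin recruitment detected by chemiluminescent reagent, read after 1 h at ambient temperature.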
D2 antagonist: antagonists of human D2 dopamine receptor | AID 485344 | P14416 | HEK293 TREx D2 cells, calcium flux, dopamine EC80 | 2% of 340,000 active | inhibition, % at 10 µM; in the data active = inhibition above about 30%; inactive = below that, where a call was filed; also: 0% is about no effect
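Antagonism is scored as inhibition of an EC80 dopamine-evoked calcium signal in a force-coupled, tetracycline-inducible HEK293 T-REx D2 line, with compound present 180 s before agonist.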
D2 ag-2: agonists of human D2 dopamine receptor | P14416 | HEK293 T-REx D2 cells, calcium flux agonist mode | 0.53% of 340,000 active | AID 485358 | activation, % at 2 µM;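 active = activation over 3 SD above normal in the single-dose calcium agonist read, cut at about 30% in these data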; also: 0% is about no effect
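HEK293 Trex D2 cells, tetracycline-induced, o/n 30 C 5% CO2; no-wash Ca dye, RT 30–90 min; 10-cycle baseline, 23 nl cpd added, kinetic Ca read 180 s; agonist hits = positive Ca response.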
D2 PAM-2: D2 dopamine receptor (human) potentiation; HEK293 T-REx D2, calcium flux, EC20 dopamine potentiation; AID 485347; 0.34% of 340,000 active; potentiation, % at 10 µM;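 active = potentiation over 3 SD above the plate norm, cut at about 30% in these data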; also: 0% is about no effect
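Potentiation of an EC20 dopamine calcium response is measured in a force-coupled, tetracycline-inducible Hek293 Trex D2 line. Compound-only kinetic reads over 180 s flag agonists before dopamine addition.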
D3 ag: D3 receptor agonism confirmed, beta-arrestin readout | Potency, µM (series often up to 76.9 µM), inactives show at the highest dose activation, most hits filed as activators | 4% of 2,300 active | DiscoveRx D3 beta-arrestin cells, luminescence, 90 min | shares compounds with D2 ag-2 | AID 720506;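 also: potency is read from the fitted curve at half-maximal effect; 100% = dopamine control response; nearly all actives have a fitted effect of over 70% in size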
Target sequence (P35462 whole entry, looked up): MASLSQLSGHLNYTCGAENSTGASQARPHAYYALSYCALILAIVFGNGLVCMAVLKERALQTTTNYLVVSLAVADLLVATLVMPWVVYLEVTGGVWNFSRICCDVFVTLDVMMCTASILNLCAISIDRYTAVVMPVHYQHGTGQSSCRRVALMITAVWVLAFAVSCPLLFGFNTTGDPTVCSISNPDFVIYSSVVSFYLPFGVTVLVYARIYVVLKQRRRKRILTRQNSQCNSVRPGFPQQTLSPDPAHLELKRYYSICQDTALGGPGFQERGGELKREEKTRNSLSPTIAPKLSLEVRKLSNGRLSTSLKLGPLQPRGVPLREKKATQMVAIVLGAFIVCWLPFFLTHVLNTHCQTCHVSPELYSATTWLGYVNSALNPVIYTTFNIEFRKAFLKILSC
D2 ag-3: counter-screen for D3 agonists: human D2 dopamine receptor agonism. shares compounds with D2 ag-2. DiscoveRx PathHunter D2 beta-arrestin, luminescence, 90 min; response scale: percent relative to full dopamine signal. Potency, µM (titrated, usually from 76.9 µM), for the others: at the highest dose activation, actives largely listed as activators. 5.9% of 2,300 active. AID 720507; also: potency is read from the fitted curve at half-maximal effect; % of control where 0% means no effect; nearly all actives have a fitted effect of over 70% in size
* marks the source's active call; other numbers are inactive results; ? = inconclusive; nt = no result shown. Only some compounds are listed: those with a hit (about 2.4% of all), similar ones and a draw of the others. Unless noted, calls follow the shape of the dose curve; as a rule, active = well fitted activation curve with a large enough effect; inconclusive = small, poorly fitted or top-dose-only effect; inactive = flat fitted curve, though single readings scatter.

SMILES | D2 PAM-1 | D2 ag-1 | D2 antagonist | D2 ag-2 | D2 PAM-2 | D3 ag | D2 ag-3
Cn1c(=O)n(C)c2cc(N3CCOCC3)c(NS(=O)(=O)c3ccc(Br)cc3)cc21 | nt | nt | nt | 1 | -2 | nt | nt
Cc1sc2ncn(CC(=O)Nc3cccc(C(F)(F)F)c3)c(=O)c2c1S(=O)(=O)N1CCN(C)CC1 | nt | nt | nt | nt | 25 | nt | nt
C=CCOc1ccc(Br)cc1CNCC | -8 | -3 | 67* | 62* | -28 | 9% | ?
Cc1cccc(OCC(=O)N(Cc2cccc(Cl)c2)Cc2ccco2)c1C | nt | nt | nt | nt | -3 | nt | nt
COc1ccc(OCCN2CCN(C(=O)c3ccc(OC)cc3)CC2)cc1 | -7 | 3 | 13 | 42* | -10 | 0.45µM* | 18%
COc1ccc(C2c3ccc4ccccc4c3Oc3ncn(CCO)c(=N)c32)cc1OC (stereo unspecified) | 4 | -1 | nt | nt | nt | nt | nt
Nc1nc(C(=O)N2CCOCC2)nn1C(=O)c1ccc(Cl)cc1 | 0 | 0 | 23 | 0 | 6 | -12% | -10%
CC(CN1CCC(O)CC1)c1ccccc1 (stereo unspecified) | -10 | -1 | -1 | 0 | 6 | nt | nt
CSCCC(NC(=O)c1ccc(Cl)cc1)C(=O)OCC(=O)N1CCCC1=O (stereo unspecified) | 2 | -1 | 1 | 1 | -11 | nt | nt
COc1ccc(C(=O)Nc2cc(Cl)ccc2-n2cncn2)c(OC)c1OC | 0 | 2 | -12 | 2 | -4 | 20% | 6%
COc1ccc(NC(=O)CSCC(=O)Nc2ccc(S(=O)(=O)N3CCOCC3)cc2)cc1 | 0 | 2 | 4 | 0 | -4 | 1% | 4%
Cc1ccc2cccc(NC(=O)C(C)Oc3ccc(Cl)cc3Cl)c2n1 (stereo unspecified) | nt | nt | nt | 0 | 11 | nt | nt
O=C(CC1N=C2c3ccccc3N=C(SCc3cccc(Cl)c3)N2C1=O)NC1CCCCC1 (stereo unspecified) | nt | nt | nt | 0 | 0 | nt | nt
CCCCN(CC)C(=O)CCNS(=O)(=O)c1ccc2c(c1)c(=O)n(C)c(=O)n2C | nt | nt | nt | -1 | 5 | nt | nt
CN1C/C(=C\c2ccc(N3CCOCC3)cc2)C(=O)/C(=C/c2ccc(N3CCOCC3)cc2)C1 | -12 | -4 | 0 | 25 | 6 | 0% | -5%
COc1ccccc1CNC(=O)CCC(=O)N1CC2CCCN2c2ccccc21 (stereo unspecified) | nt | nt | nt | 0 | 4 | nt | nt
CCOC(=O)N1CCC(NC(=O)c2ccc(CS(=O)c3cccc(Cl)c3)o2)CC1 (stereo unspecified) | -7 | 1 | 54* | 44* | -15 | -3% | 0%
CCOc1ccc(C(=O)N/N=C(\c2ccccc2)c2ccccn2)cc1 | -28 | -4 | 21 | -1 | 5 | -23% | -11%
O=C(N(Cc1ccccc1)c1ccccn1)C12CC3CC(CC(C3)C1)C2 | -2 | 8 | -4 | 4 | -7 | nt | nt
Cc1c(Cl)cccc1NC(=O)CSc1nc(=O)[nH]c2c1CCCC2 | nt | nt | nt | 0 | 3 | nt | nt
OC(COc1ccc(Cl)c2ccccc12)CN1CCN(c2ccccn2)CC1 (stereo unspecified) | -24 | 5 | 35* | 54* | -21 | 14µM* | ?
CCc1ccc(CN2CCCC(CNC(=O)c3cc(OC)cc(OC)c3)C2)cc1 (stereo unspecified) | -25 | -6 | 27 | -1 | -21 | nt | nt
CC(=O)NCCC(=O)Nc1cc(S(=O)(=O)N2CCCCC2)ccc1N1CCCCC1 | -5 | 0 | 15 | 1 | -1 | 8% | 1%
COc1ccc(OCC(O)CNCCOc2ccccc2OC)c(C(C)(C)C)c1 (stereo unspecified) | -10 | 2 | 71* | 45* | -21 | 22% | 19%
COc1ccc(C)cc1NC(=O)NCCC1=CCCCC1 | -22 | -3 | 86* | -1 | -30 | nt | nt
Cc1nn(C(=O)c2ccccc2F)c(C)c1S(=O)(=O)N1CCOCC1 | nt | nt | nt | 0 | -5 | nt | nt
CCN(C(=O)CSc1nnc(-c2ccc(C)cc2)n1N)c1c(N)n(Cc2ccccc2)c(=O)[nH]c1=O | -22 | 6 | -7 | -1 | -1 | -5% | -6%
O=C(c1cccc(C(=O)N(c2ccccn2)C2CCCCC2)c1)N(c1ccccn1)C1CCCCC1 | 2 | ? | 62* | 70* | -27 | -4% | ?
